The full list was thinned out, with hits kept by preference.
Dicer inh = inhibitors of human Dicer processing of pre-microRNA. Q9UPY3. cat-ELCCA pre-miR-21 Dicer processing, chemiluminescence; hits give high values. z-score at 25 µM. actives 6% (n = 47,000); in the data active means z-score above about 3, passing the limit was not always enough;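 further: plate controls were vehicle for no effect and no enzyme for full effect; higher signal means more uncleaved substrate so more Dicer inhibition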
Target sequence (Q9UPY3 whole entry, looked up): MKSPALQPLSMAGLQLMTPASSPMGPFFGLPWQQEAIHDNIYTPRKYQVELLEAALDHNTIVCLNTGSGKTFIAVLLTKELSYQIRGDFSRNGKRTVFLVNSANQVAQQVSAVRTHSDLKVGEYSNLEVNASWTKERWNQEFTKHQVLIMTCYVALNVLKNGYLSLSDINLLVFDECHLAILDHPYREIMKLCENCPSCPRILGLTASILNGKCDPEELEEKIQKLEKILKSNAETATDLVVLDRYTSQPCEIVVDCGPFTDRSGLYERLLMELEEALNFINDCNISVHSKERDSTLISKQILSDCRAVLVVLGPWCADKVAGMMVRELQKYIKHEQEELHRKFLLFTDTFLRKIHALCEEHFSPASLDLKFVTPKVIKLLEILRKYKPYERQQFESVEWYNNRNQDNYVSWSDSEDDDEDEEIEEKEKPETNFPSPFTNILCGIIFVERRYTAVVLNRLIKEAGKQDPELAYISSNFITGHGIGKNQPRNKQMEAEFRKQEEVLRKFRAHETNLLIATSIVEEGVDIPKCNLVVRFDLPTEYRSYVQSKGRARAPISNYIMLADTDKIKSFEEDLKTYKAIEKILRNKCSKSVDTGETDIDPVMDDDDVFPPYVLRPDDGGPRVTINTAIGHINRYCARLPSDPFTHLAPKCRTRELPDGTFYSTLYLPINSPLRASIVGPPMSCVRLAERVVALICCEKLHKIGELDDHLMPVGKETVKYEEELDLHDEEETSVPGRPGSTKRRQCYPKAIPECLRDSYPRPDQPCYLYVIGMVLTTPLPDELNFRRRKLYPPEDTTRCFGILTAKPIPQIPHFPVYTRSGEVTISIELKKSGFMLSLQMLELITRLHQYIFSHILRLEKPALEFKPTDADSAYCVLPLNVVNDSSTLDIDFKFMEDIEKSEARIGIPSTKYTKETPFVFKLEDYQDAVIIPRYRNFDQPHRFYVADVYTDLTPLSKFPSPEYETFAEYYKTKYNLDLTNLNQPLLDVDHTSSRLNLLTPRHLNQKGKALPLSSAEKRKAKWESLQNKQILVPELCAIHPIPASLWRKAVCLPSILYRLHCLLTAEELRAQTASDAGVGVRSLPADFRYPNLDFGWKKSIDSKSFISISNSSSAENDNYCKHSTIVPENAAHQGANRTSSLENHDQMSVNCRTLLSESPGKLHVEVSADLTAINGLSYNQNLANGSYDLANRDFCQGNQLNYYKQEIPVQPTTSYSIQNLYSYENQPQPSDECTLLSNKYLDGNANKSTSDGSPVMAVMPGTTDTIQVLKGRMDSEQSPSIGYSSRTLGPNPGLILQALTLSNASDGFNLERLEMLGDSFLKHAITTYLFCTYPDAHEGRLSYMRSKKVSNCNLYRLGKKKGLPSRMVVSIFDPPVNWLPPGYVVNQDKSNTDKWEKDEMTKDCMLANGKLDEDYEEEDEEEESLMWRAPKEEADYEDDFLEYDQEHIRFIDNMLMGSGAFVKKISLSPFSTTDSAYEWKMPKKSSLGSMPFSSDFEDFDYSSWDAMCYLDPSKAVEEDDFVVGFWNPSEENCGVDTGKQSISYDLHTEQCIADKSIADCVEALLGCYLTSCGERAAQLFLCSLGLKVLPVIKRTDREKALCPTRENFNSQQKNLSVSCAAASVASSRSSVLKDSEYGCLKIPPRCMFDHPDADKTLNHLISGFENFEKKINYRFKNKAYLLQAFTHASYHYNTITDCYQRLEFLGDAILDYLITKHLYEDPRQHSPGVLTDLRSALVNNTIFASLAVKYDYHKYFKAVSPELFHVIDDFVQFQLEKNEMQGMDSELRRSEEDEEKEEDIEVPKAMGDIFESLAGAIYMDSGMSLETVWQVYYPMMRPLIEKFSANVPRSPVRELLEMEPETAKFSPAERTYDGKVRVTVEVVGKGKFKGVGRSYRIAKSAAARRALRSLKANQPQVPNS
* marks the source's active call; other numbers are inactive results.

SMILES	Dicer inh
CC(=O)c1csc(Nc2ccccc2Cl)n1	1.2
COc1ccc(-c2nc(C#N)c(NCc3ccco3)o2)cc1	-1.1
O=S(=O)(c1ccccc1)N1CCSC1c1ccc(Br)cc1 (stereo unspecified)	0.54
O=C(COc1ccc2oc3c(c2c1)CCCC3)Nc1cccc(Br)c1	2.4
CSc1c(C#N)c(-c2cccs2)nn1C(=O)C(Cl)(Cl)Cl	-0.71
CCc1ccccc1NCN1C(=O)c2ccccc2C1=O	3.4*
Cc1ccc(NC(c2ccccn2)c2ccc3cccnc3c2O)c(C)c1 (stereo unspecified)	-1.2
Cc1csc2ncnc(N3CCC(C(=O)O)CC3)c12	-0.11
Oc1ccc(-c2csc(Nc3ccccn3)n2)cc1	0.3
Cc1cc(C)c2c(n1)sc1c(SCc3ccc(F)cc3)ncnc12	1
Cc1cnc(NC(=O)c2ccc(Cl)cc2)c(Br)c1	-3.4
COCCOC(=O)c1c(C)oc2ccc(O)cc12	1.3
c1ccc(-c2nc(NCCCN3CCOCC3)c3ccccc3n2)cc1	2
N/C(CS(=O)(=O)Cc1ccco1)=N\O	4.5*
O=C(/C=C/S/C=C/C(=O)c1ccc(F)cc1)c1ccc(F)cc1	-0.81
O=C(Nc1ccc2oc(-c3ccc(F)cc3)nc2c1)c1ccc([N+](=O)[O-])o1	3*
CC(=O)C(C)(C)OC(=O)NCCc1ccc(Cl)cc1	7.2*
Cc1ccc(S(=O)(=O)NC(=O)Nc2nc(-c3ccc(C)c(Cl)c3)c(C)s2)cc1	-1.6
CCCc1n(CC(O)COc2ccccc2C)c2ccccc2[n+]1C (stereo unspecified)	0.57
CCOC(=O)c1ccc(Oc2ncc(C(F)(F)F)cc2Cl)cc1	0.5
Cc1cc(NC(=O)c2ccc(Cl)cc2Cl)n(C)n1	-0.87
O=C(COC(=O)c1ccccc1Nc1ccccc1F)c1ccccc1	-6.3
CC(C)c1nnc2n1N=C(c1ccc(Br)cc1)CS2	-1.1
CC(OC(=O)c1cccc(N2C(=O)C3CC=CC(C)C3C2=O)c1)C(=O)c1ccccc1 (stereo unspecified)	0.91
CC1(C)OC(=O)C(=NNc2cc(C(F)(F)F)cc(C(F)(F)F)c2)C(=O)O1	5.1*
SMILES	Dicer inh
Cc1ccc(-c2nnc(-c3ccc(C)cc3)o2)cc1	5.1*
Cc1ccc(-c2nn(CC(=O)c3ccccc3)c(=O)c3ccccc23)cc1	-0.57
COc1ccc(NC(=O)Nc2nnc(COc3ccccc3F)s2)cc1	3.5*
ClC1=C(CN2CCCCC2)CSc2ccc(Cl)cc21	0.59
COc1ccc(C(=O)c2sc3nc(-c4ccc(OC)cc4)ccc3c2N)cc1	0.01
COc1ccc(CCNC(=S)Nc2c(Br)cc(F)cc2Br)cc1OC	0.7
CC(C(=O)NNC(=S)NCC1CC1)n1nnc(N2CCOCC2)n1 (stereo unspecified)	3.9*
CS(=O)(=O)N1CCN(CC(O)Cn2c3ccccc3c3ccccc32)CC1 (stereo unspecified)	1.4
Cc1cccc2c1NC(=O)C2(O)CC(=O)c1ccccc1 (stereo unspecified)	-0.04
CC1CN(C(=O)c2cc3n(n2)C(C(F)(F)F)CC(c2ccco2)N3)CC(C)O1 (stereo unspecified)	1.7
C=CCSc1nc2ccccc2n1CC(=O)O	1.5
CN1CCc2c(sc3c2C(=O)NC(c2ccc(OCc4ccccc4)cc2)N3)C1 (stereo unspecified)	-1.4
COc1ccc(Nc2cc(-c3ccccc3)nc3ncnn23)c(OC)c1	3.7*
O=C(O)Cc1sc(Nc2ccccn2)nc1-c1ccccc1	0.28
Cc1oc2cc(O)ccc2c(=O)c1-c1ccc2c(c1)OCCO2	5.5*
COc1cc(S(=O)(=O)Nc2cccnc2)ccc1F	0.84
COc1ccc(-c2cc(=S)sc(N)c2C#N)cc1OC	-2.7
O=C(CC(=O)c1ccccc1O)c1ccc(Cl)cc1	-1
CCCOC(=O)C1=C(C)NC2=C(C(=O)CC(c3cccs3)C2)C1c1ccc(F)cc1 (stereo unspecified)	2.8
O=C1c2ccccc2-c2nc3cc(C(F)(F)F)ccc3nc21	-1.7
COc1ccc(N2C(=O)C3C4C=CC(CC4)C3C2=O)cc1 (stereo unspecified)	1
CCOC(=O)c1c(N=Cc2ccccc2[N+](=O)[O-])n[nH]c1C	3.7*
CSc1sc(C(=O)O)c(-c2ccccc2Cl)c1C#N	-0.64
COc1ccc(CN2C(=O)c3oc4ccccc4c(=O)c3C2c2cccc(O)c2)cc1 (stereo unspecified)	-0.77
Cn1c(=O)c2c(nc(CN(Cc3ccccc3)Cc3ccccc3)n2CC(=O)C(C)(C)C)n(C)c1=O	-0.37
SMILES	Dicer inh
c1ccc(-c2csc3ncnc(N4CCN(Cc5ccc6c(c5)OCO6)CC4)c23)cc1	4.7*
ONC(=Nc1cccc(C(F)(F)F)c1)c1ccccc1	-0.29
Cc1nn(-c2ccccc2)c2[nH]c(=O)c(C#N)c(-c3ccc(Cl)cc3)c12	-0.79
CCOC(=O)Cc1nnc2c(N(CC)c3ccccc3)nc3nonc3n12	2.3
COCCOC(=O)Cn1nnc2sc3c(c2c1=O)CCC(C)C3 (stereo unspecified)	0.73
COc1ccc(Oc2coc3cc(OCC(=O)NC4CCCCC4)ccc3c2=O)cc1	-1
Cc1ccc(-n2nnnc2-c2cnn(-c3ccccc3)c2-c2ccccc2)cc1	1.8
CC(C)(C)C1CCC(OC(=O)Cn2cnc([N+](=O)[O-])n2)CC1 (stereo unspecified)	3.1*
OC(CNCCNc1ccc(C(F)(F)F)cn1)Cn1ccc2ccccc21 (stereo unspecified)	-0.59
COC(=O)c1ccc(/C=N/Nc2ccc(C(F)(F)F)cc2)n1-c1ccc(F)cc1	2.5
COc1ccc(-c2noc(-c3cccs3)n2)cc1	3.9*
Cn1c(=O)[nH]c(=O)c2c1nc1n2CC(c2ccccc2)=NN1	-1.3
COc1ccc(Cn2c(=O)oc3ccccc32)cc1OC	-0.24
COc1cc(C2c3c(oc4ccccc4c3=O)C(=O)N2c2nccs2)ccc1OCc1ccccc1 (stereo unspecified)	-0.43
Cc1c(C(=O)O)nnn1-c1cc(C(F)(F)F)cc(C(F)(F)F)c1	-0.01
CC(C)C(N)C(O)(c1ccccc1)c1ccccc1 (stereo unspecified)	3.9*
CC1=CC(C)(C)N(C(=O)Nc2ccccc2)c2cc(C)c(C)cc21	2.6
Cc1cc(=O)oc2c3c4c(cc12)CCCN4CCC3	-0.04
CCCCn1c(NCc2ccccn2)nc2ccccc21	1.2
Cn1c(Sc2nc3ccc(Cl)cc3s2)nnc1-c1ccc(Cl)cc1Cl	1.2
CCOC(=O)C(=CNNS(=O)(=O)c1cc(C(F)(F)F)cc(C(F)(F)F)c1)C(=O)OCC	-0.88

Screening data deposited in PubChem by Center for Chemical Genomics, University of Michigan.
